SMILES strings stand for the structures. Values without a mark were called inactive. The source made the active and inactive calls. Unless noted, the call rests on the fitted dose curve; in most records, active means well fitted curve in the direction sought with a large enough effect in the repeat runs; inconclusive means weak or mixed curves; inactive means flat fitted curve, though single readings scatter.

Assay [1] in a line: qHTS assay to test for compound auto fluorescence at 590 nm (red) in HEK293 cell free culture (AID 720683). The gist of the method:
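Tox21 10K library compounds were pinned into cell-free DMEM with 10% FBS and fluorescence was read at excitation 540 nm. Activity is expressed as Rose Bengal sodium equivalency.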
For orientation: Quantitative high-throughput screening tests each substance at several concentrations.

A short description of assay [2]: qHTS assay to test for compound auto fluorescence at 590 nm (red) in HepG2 cell free culture (AID 720684). The gist of the method: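 Ex 540 / Em 590 nm read of compound in cell-free MEM (10% FBS). Rose Bengal sodium reference.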
A short description of assay [3]: qHTS assay to test for compound auto fluorescence at 460 nm (blue) in HepG2 cell free culture (AID 720685). The gist of the method: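 Cell-free plates of MEM plus 10% FBS received 23 nL compound or DMSO vehicle; blue-channel (405/460 nm) intensity scored against triamterene as reference fluorophore.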
The nature of assay [4]: qHTS assay to test for compound auto fluorescence at 535 nm (green) in HepG2 cell free culture (AID 720686).
The nature of assay [5]: qHTS assay to test for compound auto fluorescence at 535 nm (green) in HEK293 cell free culture (AID 720682). The gist of the method:
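Steps: dispense DMEM/10% FBS into empty wells; pin in compound or DMSO; measure fluorescence at 485/535 nm. Values are fluorescein equivalents.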

Assay [6] is described as follows: qHTS assay to test for compound auto fluorescence at 460 nm (blue) in HepG2 cells (AID 720687). The gist of the method: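 Cells (2,000/well in MEM with 10% FBS) attached overnight at 37 C, then were exposed to compound or DMSO for 1 hr at 37 C, 5% CO2. Fluorescence read at Ex/Em 405/460 nm, expressed as triamterene-equivalent signal.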
Assay [7] is described as follows: qHTS assay to test for compound auto fluorescence at 460 nm (blue) in HEK293 cell free culture (AID 720681). In a few lines: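 Test compounds were pinned into cell-free culture medium (DMEM with 10% FBS) and fluorescence was read directly at Ex/Em 405/460 nm. Signals were expressed as fluorescence equivalents of triamterene, with DMSO vehicle as control.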
For assay [8], the target named is Glucocorticoid receptor (Homo sapiens) (UniProt P04150). Put plainly: qHTS assay to identify small molecule agonists of the glucocorticoid receptor (GR) signaling pathway (AID 720691; active means well fitted activation curve with a large enough effect in the signal ratio in the repeat runs, not every such curve was filed as active; inconclusive means weak or mixed curves, or effect the other way; inactive means no such curve, though single readings can be large or run the other way; the % refers to the signal ratio; further: potency means the concentration at half of the fitted maximal effect). The gist of the method: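 Compounds in DMSO, alongside positive controls, were added to GR-bla HeLa reporter cells and incubated 18 h at 37 C; GRE-driven beta-lactamase was detected by fluorescence after 2 h with FRET substrate at room temperature.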

Assay [9] shares this target. As to the kind of experiment: qHTS assay to identify small molecule antagonists of the glucocorticoid receptor (GR) signaling pathway (AID 720692; active means well fitted inhibition curve with a large enough effect in the signal ratio in the repeat runs, not every such curve was filed as active; inconclusive means weak or mixed curves, or effect the other way; inactive means no such curve, though single readings can be large or run the other way; the % refers to the signal ratio). In a few lines:
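In a 1536-well cell format, compounds were added 4 h after seeding GR-bla HeLa cells, together with dexamethasone at 5 nM final; reporter activity was measured by FRET-substrate fluorescence following 18 h at 37 C.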
On the % scale 0 is the no-effect control and ±100 the full control effect.

Glucocorticoid receptor (Homo sapiens), sequence (P04150 whole entry, looked up): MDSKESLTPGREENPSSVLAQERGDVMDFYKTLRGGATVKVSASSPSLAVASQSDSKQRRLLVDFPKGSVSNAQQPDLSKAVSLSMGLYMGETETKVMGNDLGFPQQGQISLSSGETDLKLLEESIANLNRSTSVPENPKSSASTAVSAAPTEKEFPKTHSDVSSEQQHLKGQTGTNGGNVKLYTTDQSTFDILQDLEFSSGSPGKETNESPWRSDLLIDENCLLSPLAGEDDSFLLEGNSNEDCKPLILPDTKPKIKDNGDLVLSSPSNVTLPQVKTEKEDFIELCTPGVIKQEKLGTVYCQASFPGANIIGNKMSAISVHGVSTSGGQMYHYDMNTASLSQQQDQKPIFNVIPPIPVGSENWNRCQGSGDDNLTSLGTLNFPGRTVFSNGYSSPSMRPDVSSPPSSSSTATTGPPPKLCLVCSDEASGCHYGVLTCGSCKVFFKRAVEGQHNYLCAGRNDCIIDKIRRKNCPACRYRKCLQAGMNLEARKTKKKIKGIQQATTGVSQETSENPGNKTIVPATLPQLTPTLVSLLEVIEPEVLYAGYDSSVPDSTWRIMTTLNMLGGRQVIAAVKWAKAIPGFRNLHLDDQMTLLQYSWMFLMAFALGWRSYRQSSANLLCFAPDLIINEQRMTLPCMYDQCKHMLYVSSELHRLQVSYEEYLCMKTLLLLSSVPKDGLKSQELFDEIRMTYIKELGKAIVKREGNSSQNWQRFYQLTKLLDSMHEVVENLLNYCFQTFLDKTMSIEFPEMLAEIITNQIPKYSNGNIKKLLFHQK

`OC(CCN1CCCCC1)(c1ccccc1)c1ccccc1`: the molecule was called inactive in [1], in [2], in assay [3] and in [4].

Turning to `O=S(=O)(O)SSS(=O)(=O)O`, the outcome in assay [5], in assay [1], in assay [2], in assay [3], in [4] and in assay [6] was inactive.

`O=C(O)c1c(Cl)ccc(Cl)c1Cl`: the molecule was called inactive in assay [7], in assay [1], in assay [2], in assay [3], in assay [4] and in assay [6]. The Potency result in assay [8] was “inactive”.

Consider `C=CCOC(=O)c1ccc(C(=O)OCC=C)c(C(=O)OCC=C)c1`, for which the outcome in assay [7], in assay [5], in assay [1], in assay [2], in assay [3] and in [4] was inactive. Moreover, in assay [8], the Potency entry is “inactive”.

As for `O=C(c1ccc2c(c1)C(=O)OC2=O)c1ccc2c(c1)C(=O)OC2=O`, the call in assay [7], in assay [5], in assay [1], in assay [2], in [3] and in assay [4] was inactive. Moreover, the result in [6] and in assay [9] was inactive. Also, in assay [8], the Potency entry was “inactive”.

As for `O=C(COCCOCCOCC(=O)Nc1c(I)cc(I)c(C(=O)O)c1I)Nc1c(I)cc(I)c(C(=O)O)c1I`, the molecule was called inactive in assay [7], in [5], in [1], in assay [2], in assay [3] and in [4]. In addition, the molecule was classed as inactive in assay [6]. Also, the Potency result in assay [8] was “inactive”.

On to `C=C(C)C(=O)OCCCCCCOC(=O)C(=C)C`, for which the molecule was classed as inactive in [7], in assay [5], in assay [1], in [2], in [3] and in assay [4]. Besides, in [6], the call was inactive. The Potency entry in [8] is “inactive”.

In the case of `Nc1ccc(S(=O)(=O)Nc2ccccn2)cc1`, the fluorescence, % of fluorescent control in assay [7] is -0.0806% [at 18.6 µM]; in assay [1], 0.101% [at 18.6 µM]; in assay [3], -0.12% [at 18.6 µM]. In [5], the activity change is 0.0547% [at 18.6 µM]. Besides, the fluorescence, % of Rose Bengal in assay [2] was 0.012% [at 18.6 µM]. In addition, the fluorescence, % of fluorescein control in [4] is -0.0379% [at 18.6 µM]. Moreover, in [8], the Potency result was “inactive”.

As for `CC(C)C(=O)c1ccccc1`, the molecule was called inactive in assay [7], in [5], in assay [1], in [2], in [3] and in assay [4]. Further, in assay [6], the result was inactive.

`C=CCOc1c(Br)cc(C(C)(C)c2cc(Br)c(OCC=C)c(Br)c2)cc1Br`: the molecule was classed as inactive in assay [7], in [1], in assay [2], in assay [3], in assay [4] and in assay [6]. Further, the Potency entry in [8] was “inactive”.

`CCC1COC(=O)O1` (configuration not stated): the result in assay [7], in assay [5], in [1], in assay [2], in assay [3] and in assay [4] was inactive. The outcome in [6] was inactive. Also, in assay [8], the Potency result was “inactive”.

`CN[C@@H]1[C@@H](O)[C@@H](O[C@@H]2[C@H](O)[C@H](O[C@H]3OC(CN)=CC[C@H]3N)[C@@H](N)C[C@H]2N)OCC1(C)O` (some centres not stated): the molecule was classed as inactive in [7], in assay [5], in assay [1], in assay [2], in assay [3] and in [4]. Moreover, in assay [6], the result was inactive. The Potency result in [8] is “inactive”.

As to `CC(=O)OCC(=O)[C@@]1(O)[C@H](OC(C)=O)C[C@H]2[C@@H]3CCC4=CC(=O)C=C[C@]4(C)[C@@]3(F)[C@@H](O)C[C@@]21C`, the molecule was classed as inactive in [7], in assay [5], in [1], in assay [2], in assay [3] and in assay [4]. Besides, in assay [6], the molecule was classed as inactive. Also, the Potency in assay [8] was 134 nM [inconclusive] (active).

Consider `CCNC(=O)/C=C/c1cccc(Br)c1`, for which the result in assay [7], in [1], in [2], in [3], in assay [4] and in assay [6] was inactive. Moreover, in assay [8], the Potency entry is “inactive”.

For the molecule `CCCCOC(=O)[C@@H](C)Oc1ccc(Oc2ccc(C(F)(F)F)cn2)cc1`, the molecule was called inactive in assay [1], in assay [2], in [3], in [4] and in [6]. In [8], the Potency entry was “inactive”.

Consider `CCCOC(=O)CCCCC(=O)OCCC`, for which the call in assay [7], in [1], in assay [2], in [3], in assay [4] and in assay [6] was inactive. For the same molecule, in [9], the molecule was called inactive. Also, the Potency entry in [8] was “inactive”.

In the case of `NCCc1ccn[nH]1`, the figures for the fluorescence, % of fluorescent control in assay [7], in assay [1] and in assay [3] were -0.0158% [at 18.6 µM], -0.0073% [at 18.6 µM] and -0.0614% [at 18.6 µM], respectively. The activity change in [5] was 0.0838% [at 18.6 µM]. Further, the fluorescence, % of Rose Bengal in assay [2] is 0.001% [at 18.6 µM]. In addition, the fluorescence, % of fluorescein control in assay [4] was -0.0021% [at 18.6 µM]. In addition, the molecule was called inactive in assay [9].

Take `CNCc1ccccc1`: the molecule was classed as inactive in assay [7], in [5], in [1], in assay [2], in [3] and in assay [4]. Further, in [6], the outcome was inactive.

On to `COc1cc2c(Nc3ccc(Br)cc3F)ncnc2cc1OCC1CCN(C)CC1`, for which the molecule was called inactive in assay [7], in assay [5], in assay [1], in [2], in assay [3] and in [4]. Further, the call in [6] was inactive. For the same molecule, in assay [8], the Potency result is “inactive”.

Consider `Nc1ccc(/C=C/c2ccc(N)cc2S(=O)(=O)O)c(S(=O)(=O)O)c1`, for which the call in assay [7], in [5], in assay [1], in assay [2], in assay [3] and in assay [4] was inactive. The molecule was called inactive in [6]. The Potency entry in [8] was “inactive”.

As to `CCCCCCCCCCCCC`, the molecule was classed as inactive in assay [7], in assay [5], in assay [1], in [2], in assay [3] and in assay [4]. Further, the call in [6] and in assay [9] was inactive. Moreover, in assay [8], the Potency result was “inactive”.

`NC(=O)NC(=O)Cc1ccccc1`: the outcome in assay [7], in assay [5], in assay [1], in assay [2], in [3] and in [4] was inactive. The molecule was called inactive in assay [6] and in assay [9]. Moreover, the Potency result in [8] is “inactive”.

With `CN(C1CCCCC1)S(=O)(=O)c1ccccc1N`, the molecule was classed as inactive in [7], in assay [5], in [1], in assay [2], in [3] and in assay [4]. For the same molecule, the molecule was classed as inactive in [6].

As for `O=C(O)Cc1cccc(-c2cc(CCCCCCc3ccc(O[C@H]4O[C@H](CO)[C@@H](O)[C@H](O)[C@@H]4O)c(-c4cccc(CC(=O)O)c4)c3)ccc2O[C@H]2O[C@H](CO)[C@@H](O)[C@H](O)[C@@H]2O)c1`, the outcome in assay [7], in assay [5], in assay [1], in assay [2], in [3] and in [4] was inactive. Also, the result in assay [6] was inactive.

For the origin of these results see PubChem BioAssay (Tox21).
